High-throughput results as filed in PubChem.
HT1080 IDH1KD tx = kills HT-1080 cells with IDH1 knockdown; HT-1080 IDH1 knockdown viability, ATP luminescence, 48 h; Potency, µM (titrated, usually from 46.1 µM), inactives show at the top dose activity, negative = toxicity, hits mostly cytotoxic; actives 2% (n = 360,000); AID 686971;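 also: potency is read from the fitted curve at half-maximal effect; 0% = DMSO wells and -100% = cell-free medium wells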
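Viability of IDH1-knockdown HT-1080 fibrosarcoma cells was assessed by CellTiter-Glo after 48 h at 37 °C with titrated compound; concentration-effect curves were classified by fit quality and response size.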
12-LOX inh = inhibitors of human 12S-lipoxygenase ALOX12 | P18054 | purified 12hLO, xylenol orange hydroperoxide absorbance | Potency, µM (doses to about 108 µM), for the others: at the top dose activity change, negative = inhibition, most hits filed as inhibitors | actives 1.1% (n = 580,000); also: potency is read from the fitted curve at half-maximal effect
Target sequence (P18054 whole entry, looked up): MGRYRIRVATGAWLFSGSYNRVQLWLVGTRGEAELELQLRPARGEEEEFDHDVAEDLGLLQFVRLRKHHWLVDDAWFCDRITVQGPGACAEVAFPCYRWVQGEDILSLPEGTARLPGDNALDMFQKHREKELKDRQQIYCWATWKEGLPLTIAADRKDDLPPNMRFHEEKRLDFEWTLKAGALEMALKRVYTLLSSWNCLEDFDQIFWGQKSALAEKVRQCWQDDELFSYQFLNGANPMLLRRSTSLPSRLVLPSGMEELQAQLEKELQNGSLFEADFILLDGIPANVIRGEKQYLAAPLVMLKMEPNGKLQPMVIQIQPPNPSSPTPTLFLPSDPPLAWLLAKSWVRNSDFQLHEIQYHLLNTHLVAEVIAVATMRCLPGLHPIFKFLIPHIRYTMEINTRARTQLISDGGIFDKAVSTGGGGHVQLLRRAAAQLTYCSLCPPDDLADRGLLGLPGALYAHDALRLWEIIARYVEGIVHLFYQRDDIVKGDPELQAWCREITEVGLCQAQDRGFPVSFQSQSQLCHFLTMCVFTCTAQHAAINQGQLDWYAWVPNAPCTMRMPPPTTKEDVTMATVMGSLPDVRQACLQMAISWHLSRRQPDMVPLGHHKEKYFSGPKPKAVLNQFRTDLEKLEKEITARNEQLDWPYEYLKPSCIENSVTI
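Purified human 12hLO (150 nM final) in 25 mM Hepes, 0.01% Triton X-100, pH 7.0 was preincubated 15 min at room temperature with compound. Then 40 uM arachidonic acid was added, 30 min. Hydroperoxide was read by Fe-XO absorbance ratio 573/405 nm.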
HT1080NT lethal = kills 2HG-producing HT-1080-NT fibrosarcoma cells; actives 1.6% (n = 360,000); Potency, µM (top dose mostly 46.1 µM), without a hit: top-dose activity, negative = less viability, hits mostly cytotoxic; HT-1080-NT fibrosarcoma viability, CellTiter-Glo ATP luminescence, 48 h;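 also: NT is the 2HG producing partner of a matched IDH1 knockdown line; potency is read from the fitted curve at half-maximal effect; 0% = DMSO-treated cells and -100% = media-only wells without cells; nearly all actives have a fitted effect of over 55% in size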
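750 cells/well, RPMI + 5% FBS; 2 h settle, compound pin-transfer, 48 h at 37 degrees C. CellTiter-Glo 10 min RT, luminescence. Normalized to DMSO and media-only wells.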
TDP1 cell CPT = growth inhibition of DT40 Tdp1-/-;hTDP1 cells with camptothecin (screen for TDP1 inhibitors); chicken DT40 Tdp1-/-;hTDP1 cells + 20 nM CPT, ATP luminescence, 48 h; Potency, µM (doses to about 46.2 µM), without a hit: top-dose activity change, negative = growth inhibition, usual class: inhibitors; actives 12% (n = 420,000); AID 686979; also: potency is read from the fitted curve at half-maximal effect; nearly all actives have a fitted effect of over 55% in size
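Cell growth measured by CellTiter-Glo luminescence after a minimum 48 h, 37 C compound exposure with 20 nM CPT in Tdp1-knockout DT40 cells stably expressing hTDP1, seeded 400/well; qHTS titration format.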
IL-1B inflam inh = inflammasome signaling inhibition, IL-1 beta readout; actives 4.7% (n = 360,000); AID 743279; THP-1 LPS/ATP IL-1B secretion, AlphaLISA, 16 h; hits give low values; activity change, % at 57.5 µM; in the data active = activity change below about -50%; inconclusive = mostly about -30% to -49%
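Secreted IL-1B measured by AlphaLISA bead assay after 16 h compound exposure of THP-1 cells; compounds (final up to 57.5 uM) added 1 h before LPS (250 ng/mL) and ATP (1.25 mM) stimulation; lower signal means less secretion.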
DT40 TDP1 no CPT = qHTS for Inhibitors of human tyrosyl-DNA phosphodiesterase 1 (TDP1): qHTS in cells in absence of CPT; actives 15% (n = 420,000); DT40 Tdp1-/- hTDP1 cells, no CPT, ATP luminescence, 48 h; Potency, µM (highest dose often 46.2 µM), without a hit: top-dose activity change, negative = growth inhibition, usual class: inhibitors; also: potency is read from the fitted curve at half-maximal effect; nearly all actives have a fitted effect of over 55% in size
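Camptothecin absent (DMSO only). Human TDP1-complemented DT40 knockout cells, 400 cells/well, 37 °C for minimum 48 hr; ATP measured via CellTiter-Glo, 30 min dark incubation, luminescence.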
* hit, by the source's call; ? = inconclusive; / = no result shown; [ ] = another dose, or the depositor's remark. Shown is part of a subset that was picked to be rich in hits. Unless noted, calls follow the shape of the dose curve; as a rule, active = well fitted curve in the direction sought with a large enough effect; inconclusive = small, poorly fitted or top-dose-only effect, or another doubt; inactive = no such curve, though single readings can be large; an effect the other way counts as inactive or inconclusive. Unless noted, % is scaled to controls: 0 for no effect and ±100 for the full control effect.

SMILES	HT1080 IDH1KD tx	12-LOX inh	HT1080NT lethal	TDP1 cell CPT	IL-1B inflam inh	DT40 TDP1 no CPT
Cc1ccc([C@@H]2C[C@H]3CN(Cc4cccc(Cl)c4)C(=O)[C@]34CCCN24)o1	2%	6%	4%	-8%	-8	-10%
CC(=O)N1CCc2[nH]c3ccc(C)cc3c2C1	13%	-26%	18%	38%	15	14%
COC[C@@H]1[C@H](NC(=O)c2cc(N3CCCCC3)ccc2Cl)[C@@H]2CCO[C@H]12	/	24%	/	/	/	/
Cc1nc(-c2c3n(c(=O)n(CC(=O)NCc4ccc5c(c4)OCO5)c2=O)CCCC3)no1	/	5%	/	/	/	/
O=C1Nc2ccccc2CNC12CCN(CC1CC1)CC2	/	2%[12.5 µM]	/	/	/	/
COc1ccccc1NC(=O)c1ccccc1-c1ccccc1C(=O)O	5%	4%	5%	-1%	1	1%
CCOc1ccc(C(=O)c2ccc(OC)c(O)c2O)cc1	/	/	/	21µM*	/	?
COc1ccc(/C=C/C(=O)c2ccc(Cl)cc2)c(OC)c1	2%	-25%	-5%	-20%	0	18µM*
CCCn1nc(NC(=O)c2ccco2)c2cc3ccccc3nc21	2%	-27%	-1%	23µM*	-4	15µM*
O=C(C1CCN(S(=O)(=O)c2cccc3cccnc23)CC1)N1CCN(c2ccccc2)CC1	1%	5%	-3%	-29%	12	-26%
CC(=O)N1CCC(NC(=O)c2nc(-c3ccccc3)cc3[nH]ccc23)CC1	/	-21%[176 µM]	/	/	/	/
Cc1ccc(C(=O)NCc2coc(-c3cccs3)n2)cc1[N+](=O)[O-]	/	-4%	/	/	/	/
C=CCn1c(SCC(=O)Nc2ccc(C(=O)O)cc2)nc2scc(-c3ccccc3)c2c1=O	-12%	-3%	3%	6%	-13	-6%
COc1ccc(OCCn2c(NC(=O)c3ccco3)nc3ccccc32)cc1	?	0%	?	18µM*	-20	23µM*
O=C1COc2ccc(-c3cc(-c4ccc(Cl)cc4)c4c(n3)-c3ccccc3OC4)cc2N1	/	-24%	/	1µM*	/	2.3µM*
O=C(c1cccc(CC2CCNCC2)c1)N1CCOCC(O)C1 (stereo not given)	/	-6%	/	/	/	/
CC(C)NC(=O)c1ccc(N2CC3CC(C2)[C@H]2CCCC(=O)N2C3)nc1 (stereo not given in full)	/	51%	/	/	/	/
CC1CCN(S(=O)(=O)c2ccc(C(=O)Nc3ccccc3-c3nc4ccccc4[nH]3)cc2)CC1	0%	2%	-1%	?	4	?
O=C(c1ccc(Cl)c([N+](=O)[O-])c1)N(Cc1cccc(Cl)c1)C1CCS(=O)(=O)C1 (stereo not given)	5%	12%	-2%	?	-93*	?
CCCCCCCN1C/C=C\C(c2ccc(OC)cc2)N(Cc2ccc(F)cc2)C(=O)[C@H]1Cc1ccccc1 (stereo not given in full)	-1%	/	-4%	?	4	18µM*
COc1cccc(CCNC(=O)c2cc(COc3ccc(C)c(C)c3)on2)c1OC	-1%	-3%	2%	?	-23	15µM*
COc1ccc(CNC(=O)c2c(O)nc3cc(C)ccn3c2=O)cc1	/	-18%	/	5%	/	-16%
O=C(Nc1ccc(N2CCCC2)cc1)c1cc([N+](=O)[O-])ccc1N1CCOCC1	?	0%	-28%	?	-13	23µM*
O=C(NCc1cccs1)c1ccc(Cn2c(SCc3cccc(F)c3)nc3cccnc32)cc1	/	2%	/	26µM*	/	18µM*
Cc1ncsc1CN1CCCOCCNC(=O)[C@@H]2CCCC[C@@H]21	/	56%	/	/	/	/
SMILES	HT1080 IDH1KD tx	12-LOX inh	HT1080NT lethal	TDP1 cell CPT	IL-1B inflam inh	DT40 TDP1 no CPT
NC(=O)N/N=C1\CCCCC1c1ccccn1 (stereo not given)	/	5%	/	/	/	/
O=C(COc1ccc(Cl)cc1)Nc1ccc(Cc2ccncc2)cc1	-19%	13%	-1%	?	-71*	?
N#Cc1cnc(Nc2nc3ccccc3o2)nc1-c1ccc(Cl)cc1	/	36%	/	/	/	/
CCN(CC)S(=O)(=O)c1ccc(NC(=O)CN2C(=O)c3ccccc3S2(=O)=O)cc1	/	-4%	/	/	/	/
CCOc1ccc(S(=O)(=O)N/N=C2/CC(c3ccccc3)Oc3ccccc32)cc1 (stereo not given)	-23%	?	-5%	?	0	16µM*
COc1ccc(Cc2c(-c3ccccc3)nc3c(C)cc(Br)cn23)c(C)c1	?	?	-30%	16µM*	34	?
O=C1/C(=C/c2cccs2)SC(=S)N1CCC(=O)N1CCCCC1CCO (stereo not given)	-13%	?	-12%	?	-56*	?
Cc1cccc(C(=O)Nc2ccc(NC(=O)c3cccc(C)c3)cc2)c1	-3%	2%	2%	-8%	-4	-22%
Cc1cc(C)c2c(CC(=O)Nc3ccc(F)cc3)coc2c1	/	?	/	?	/	-30%
COc1ccc(NC(=O)Nc2nnc([C@H]3C[C@H](O)[C@@H](CO)O3)s2)cc1	21%	?	14%	-5%	2	17%
O=S(=O)(Nc1ccc2c(c1)nc1n2CCN(Cc2ccccc2)C1)c1ccccc1	-23%	-8%	-10%	23µM*	-1	23µM*
O=C(NC1CC1)c1ccccc1OCC1CCCN(C2CCCCC2)C1 (stereo not given)	/	9%	/	/	/	/
CCCCC(=O)N(C)c1c(CC)nc2c(OCCOc3ccc(F)cc3)cccn12	-12%	4%	-2%	15µM*	-23	18µM*
CN(C)CCCN(C(=O)CCOc1ccccc1)c1nc2ccc(F)cc2s1	21µM*	?	18µM*	2.9µM*	-86*	2.9µM*
CCOC(=O)C1(C)CCCN(C(=O)c2ccc(C)c(F)c2)C1 (stereo not given)	11%	10%	15%	2%	52	-29%
S=C(N/N=C/c1ccccc1Cl)Nc1cccc(Cl)c1Cl	?	88%	?	?	24	10µM*
